From PubChem BioAssay (Tox21)
Records with an inconclusive call do not appear. Calls of active or inactive are those of the source. Unless noted, the call rests on the fitted dose curve; in most records, active means well fitted curve in the direction sought with a large enough effect in the repeat runs; inconclusive means weak or mixed curves; inactive means no such curve, though single readings can be large; an effect the other way counts as inactive or inconclusive.

Key:
[1] = molecular target: Luciferin 4-monooxygenase (Photinus pyralis) (UniProt P08659); test: qHTS assay to identify small molecule inhibitors of firefly luciferase (AID 1224835); further: nearly all actives have a fitted effect of over 25% in size; further: potency means the concentration at half of the fitted maximal effect; on activity change, negative = inhibition: series mostly up to about 120 µM
Summary of the method: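 Quantitative HTS format; KM concentrations of both substrates. Purified P. pyralis FLuc activity quantified from luminescence images.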

[2] = qHTS assay to identify small molecule agonists of the constitutive androstane receptor (CAR) signaling pathway - cell viability counter screen (AID 1224836); further: nearly all actives have a fitted effect of over 45% in size; further: potency means the concentration at half of the fitted maximal effect; on viability change, negative = cytotoxic: series mostly up to about 92 µM
Summary of the method: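 Double-stable HepG2 hepatoma cells (hCAR plus CYP2B6-2.2kb) are treated for 23 h at 37 C with test compounds in 15-point concentration series. PK11195 at 0.75 uM final is co-added. Cell viability is quantified by CellTiter-Fluor.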

[3] = qHTS assay to identify small molecule antagonists of the constitutive androstane receptor (CAR) signaling pathway - cell viability counter screen (AID 1224837); further: nearly all actives have a fitted effect of over 45% in size; further: potency means the concentration at half of the fitted maximal effect; on activity change, negative = cytotoxicity: series mostly up to about 92 µM
Summary of the method: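 In quantitative HTS format, compounds at 15 concentrations were applied to HepG2 cells double-transfected with hCAR and CYP2B6-2.2kb under 50 nM CITCO stimulation; live-cell protease activity was read after 23 hr via CellTiter-Fluor.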

[4] = qHTS assay to identify small molecule antagonists of the estrogen related receptor signaling pathway with the pleiotropic PPARgamma coactivator (PGC) from Tox21 10K library - cell viability counter screen (AID 1224840; active means well fitted cell-killing curve with a large enough effect in the repeat runs, not every such curve was filed as active; further: nearly all actives have a fitted effect of over 40% in size)
Summary of the method: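 Viability counter screen, PGC/ERR cells: 17.5 h compound exposure at 37 C, CellTiter-Fluor fluorescence endpoint.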

[5] = molecular target: Thyrotropin receptor (Homo sapiens) (UniProt P16473); test: qHTS assay to identify small molecule agonists of the thyroid stimulating hormone receptor (TSHR) signaling pathway (AID 1224843; calls by dose curve; further: nearly all actives have a fitted effect of over 45% in size)
Summary of the method: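 Using 15 concentrations per compound in triplicate, cAMP production was monitored in TSHR-HEK293 cells after 30 min compound incubation at RT; HTRF reagents followed, with fluorescence intensity recorded after 1 h.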

[6] = qHTS assay to identify small molecule agonists of the hypoxia (HIF-1) signaling pathway - cell viability counter screen (AID 1224844; calls by dose curve; further: nearly all actives have a fitted effect of over 50% in size; further: potency means the concentration at half of the fitted maximal effect)
Summary of the method: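 Same wells as the HIF-1 reporter screen; ME-180 cells carrying HRE-bla, 17 hr treatment at 37C; CellTiter-Glo luminescence read after 30 min at room temperature.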

[7] = molecular target: Nuclear receptor subfamily 1 group I member 3 (Homo sapiens) (UniProt Q14994); test: qHTS assay to identify small molecule antagonists of the constitutive androstane receptor (CAR) signaling pathway (AID 1224838); further: nearly all actives have a fitted effect of over 40% in size; further: potency means the concentration at half of the fitted maximal effect
Summary of the method: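 CITCO-stimulated (50 nM final) HepG2 cells stably transfected with hCAR and CYP2B6-2.2kb luciferase were exposed to compounds at 15 concentrations for 24 h at 37 C/5% CO2. A luciferase reagent was added and luminescence recorded after 30 min.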

[8] = molecular target: Nuclear receptor subfamily 1 group I member 3 (Homo sapiens) (UniProt Q14994); test: qHTS assay to identify small molecule agonists of the constitutive androstane receptor (CAR) signaling pathway (AID 1224839); further: nearly all actives have a fitted effect of over 15% in size; further: potency means the concentration at half of the fitted maximal effect;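 on activation: HepG2 cells stably carrying human CAR and a CYP2B6 luciferase reporter; series mostly up to about 92 µM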
Summary of the method: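 Readout: firefly luciferase luminescence via ONE-Glo. System: HepG2 double-stable for hCAR and CYP2B6-2.2kb. Conditions: 15-point compound titration, PK11195 at 0.75 uM final, 24 h incubation.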

[9] = qHTS assay to identify small molecule antagonists of the estrogen related receptor signaling pathway with the pleiotropic PPARgamma coactivator (PGC) from Tox21 10K library (AID 1224841; call rule not given here; further: actives are mostly falling curves and most rising ones were filed inactive; nearly all actives have a fitted effect of over 50% in size; further: potency means the concentration at half of the fitted maximal effect; on activity, negative = inhibition: series mostly up to about 92 µM)
Summary of the method: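 In the PGC/ERR line, DMSO solutions of test chemicals are pin-delivered to 2,000 cells/well six hours after dispensing. Following eighteen hours' incubation, One-Glo reagent is added and luminescence recorded.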

[10] = qHTS assay to identify small molecule agonists of the estrogen related receptor signaling pathway with the pleiotropic PPARgamma coactivator (PGC) from Tox21 10K library (AID 1224842); further: nearly all actives have a fitted effect of over 15% in size
Summary of the method: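 PGC/ERR reporter cells (NTP line) were seeded 2,000 per well, rested 6 h at 37 C/5% CO2, then pin-dosed with compounds in DMSO for 18 h at 37 C; luciferase read by One-Glo luminescence after 30 min at room temperature.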
On the % scale 0 is the no-effect control and ±100 the full control effect.

Luciferin 4-monooxygenase (Photinus pyralis), sequence (P08659 whole entry, looked up): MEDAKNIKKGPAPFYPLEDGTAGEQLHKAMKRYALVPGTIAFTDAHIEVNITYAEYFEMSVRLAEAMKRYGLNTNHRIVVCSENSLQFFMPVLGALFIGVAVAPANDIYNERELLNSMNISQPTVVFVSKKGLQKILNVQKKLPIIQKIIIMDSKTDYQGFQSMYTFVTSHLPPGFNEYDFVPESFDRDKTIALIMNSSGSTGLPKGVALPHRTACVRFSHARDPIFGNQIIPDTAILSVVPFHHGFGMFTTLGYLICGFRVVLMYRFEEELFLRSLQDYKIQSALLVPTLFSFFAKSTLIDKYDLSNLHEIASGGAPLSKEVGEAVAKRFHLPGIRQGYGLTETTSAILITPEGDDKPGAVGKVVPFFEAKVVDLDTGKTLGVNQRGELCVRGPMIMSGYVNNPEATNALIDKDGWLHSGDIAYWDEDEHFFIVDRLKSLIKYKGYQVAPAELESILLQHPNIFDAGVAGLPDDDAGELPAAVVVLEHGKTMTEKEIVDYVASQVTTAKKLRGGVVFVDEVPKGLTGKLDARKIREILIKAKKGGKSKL
Nuclear receptor subfamily 1 group I member 3 (Homo sapiens), sequence (Q14994 whole entry, looked up): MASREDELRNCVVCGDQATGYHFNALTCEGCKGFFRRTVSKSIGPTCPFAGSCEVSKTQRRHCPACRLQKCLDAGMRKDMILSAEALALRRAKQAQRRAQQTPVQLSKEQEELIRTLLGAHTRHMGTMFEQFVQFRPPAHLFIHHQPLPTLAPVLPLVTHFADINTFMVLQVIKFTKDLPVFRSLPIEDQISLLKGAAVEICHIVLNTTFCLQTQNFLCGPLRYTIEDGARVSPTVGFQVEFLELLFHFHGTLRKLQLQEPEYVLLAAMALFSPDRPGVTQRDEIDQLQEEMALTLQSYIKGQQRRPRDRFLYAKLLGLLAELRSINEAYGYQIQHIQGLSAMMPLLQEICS
Thyrotropin receptor (Homo sapiens), sequence (P16473 whole entry, looked up): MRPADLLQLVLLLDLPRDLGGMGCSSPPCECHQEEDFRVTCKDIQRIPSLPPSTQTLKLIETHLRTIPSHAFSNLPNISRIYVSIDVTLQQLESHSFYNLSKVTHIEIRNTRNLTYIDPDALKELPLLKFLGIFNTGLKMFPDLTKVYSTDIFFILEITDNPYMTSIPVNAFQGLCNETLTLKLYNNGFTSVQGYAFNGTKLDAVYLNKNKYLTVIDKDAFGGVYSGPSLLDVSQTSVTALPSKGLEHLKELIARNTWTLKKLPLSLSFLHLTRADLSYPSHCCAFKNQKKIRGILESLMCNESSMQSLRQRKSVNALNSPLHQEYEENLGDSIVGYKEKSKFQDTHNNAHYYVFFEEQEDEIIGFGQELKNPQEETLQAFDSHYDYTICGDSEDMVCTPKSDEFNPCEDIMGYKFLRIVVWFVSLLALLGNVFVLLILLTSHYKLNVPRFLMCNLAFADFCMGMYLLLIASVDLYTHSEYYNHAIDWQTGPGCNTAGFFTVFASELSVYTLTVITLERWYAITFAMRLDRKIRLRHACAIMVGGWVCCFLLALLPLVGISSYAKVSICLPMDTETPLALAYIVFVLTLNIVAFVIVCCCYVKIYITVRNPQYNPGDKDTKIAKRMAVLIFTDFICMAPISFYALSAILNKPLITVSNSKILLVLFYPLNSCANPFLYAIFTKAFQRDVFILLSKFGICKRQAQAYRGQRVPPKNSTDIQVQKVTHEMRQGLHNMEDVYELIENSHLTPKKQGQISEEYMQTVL

CC(C)(C)c1ccc(C(=O)O)cc1
inactive: Potency [2] | Potency [3] | Potency [4] | Potency [5] | Potency [6]
active: Potency [1] 35.6 µM

O=C(OC[C@H]1O[C@@H](OC(=O)c2cc(O)c(O)c(OC(=O)c3cc(O)c(O)c(O)c3)c2)[C@H](OC(=O)c2cc(O)c(O)c(OC(=O)c3cc(O)c(O)c(O)c3)c2)[C@@H](OC(=O)c2cc(O)c(O)c(OC(=O)c3cc(O)c(O)c(O)c3)c2)[C@@H]1OC(=O)c1cc(O)c(O)c(OC(=O)c2cc(O)c(O)c(O)c2)c1)c1cc(O)c(O)c(OC(=O)c2cc(O)c(O)c(O)c2)c1
inactive: activity change, negative = inhibition [1] -18.6% [at 23.6 µM] | viability change, negative = cytotoxic [2] -11.1% [at 19 µM] | activity, negative = inhibition [7] -0.544% [at 19 µM] | activation [8] -3.23% [at 19 µM] | activity, negative = inhibition [9] -8.46% [at 19 µM] | activation [10] -3.36% [at 19 µM] | activity change, negative = cytotoxicity [6] -0.825% [at 15.8 µM]

[O-][n+]1ccccc1SSc1cccc[n+]1[O-]
inactive: activation [10] -33.7% [at 19 µM] | activation [5] 15.2% [at 19 µM]
active: Potency [1] 0.425 µM | Potency [2] 920 nM | Potency [3] 206 nM | Potency [9] 1.64 µM | Potency [6] 0.117 µM

CO[Si](CCCNc1ccccc1)(OC)OC
inactive: Potency [1] | Potency [2] | Potency [7] | Potency [8] | Potency [4] | Potency [5] | Potency [6]

O=C(NO)C1(NS(=O)(=O)c2ccc(Oc3ccc(F)cc3)cc2)CCOCC1
inactive: Potency [1] | Potency [2] | Potency [3] | Potency [4] | Potency [10] | Potency [6]

O=C(O)c1cc(O)c2c(c1)C(=O)c1cccc(O)c1C2=O
inactive: Potency [1] | Potency [2] | Potency [7] | Potency [8] | Potency [4] | Potency [5] | Potency [6]

C/C=C(\C)C(=O)OCc1ccccc1
inactive: Potency [2] | Potency [3] | Potency [4] | Potency [10] | Potency [5] | Potency [6]
active: Potency [1] 63.3 µM

CC(C)=CCOc1ccc(/C=C/C(=O)c2ccc(OCC=C(C)C)cc2OCC(=O)O)cc1
inactive: Potency [1] | Potency [2] | Potency [7] | Potency [8] | Potency [4] | Potency [10] | Potency [5] | Potency [6]
active: Potency [9] 21.1 µM

CSc1ccc2c(c1)C(N1CCN(C)CC1)Cc1ccccc1S2 (centres undefined)
inactive: Potency [1] | Potency [2] | Potency [7] | Potency [8]

CCCCCCCCCCCCCCCC(=O)OC[C@H](O)[C@H]1OC(=O)C(O)=C1O
inactive: Potency [2] | Potency [7] | Potency [8] | Potency [4] | Potency [9] | Potency [10] | Potency [5]
active: Potency [1] 63.3 µM

NNC(=O)c1cccc(C(=O)NN)c1
inactive: Potency [1] | Potency [2] | Potency [7] | Potency [8] | Potency [4] | Potency [6]

Oc1cccc2cc3cccc(O)c3c(O)c12
active: Potency [1] 71.3 µM
inactive: Potency [2] | Potency [3] | Potency [4] | Potency [5]

CCC1OCC(COc2ccc(Oc3ccccc3)cc2)O1 (centres undefined)
inactive: Potency [2] | Potency [7] | Potency [4] | Potency [9] | Potency [6]
active: Potency [1] 17.8 µM | Potency [8] 21.7 µM

CN(C)[C@@H]1C(=O)C(C(N)=O)=C(O)[C@@]2(O)C(=O)C3=C(O)c4c(O)ccc(Cl)c4[C@@H](O)[C@H]3C[C@@H]12
inactive: Potency [1] | Potency [2] | Potency [3] | Potency [4] | Potency [10] | Potency [5] | Potency [6]

CCC(CN)=C(c1ccccc1)c1ccccc1
inactive: Potency [1] | Potency [2] | Potency [7] | Potency [8] | Potency [4] | Potency [5]

C[C@]12CCC(=O)C=C1CC[C@@H]1[C@@H]2[C@@H](O)C[C@@]2(C)[C@H]1CC[C@]2(O)C(=O)COC(=O)CCC(=O)O
inactive: Potency [1] | Potency [2] | Potency [3] | Potency [4] | Potency [5] | Potency [6]

CCCCCCCCCCC=O
inactive: Potency [1] | Potency [2] | Potency [3] | Potency [10] | Potency [5] | Potency [6]

CCOC(=O)O[C@]1(C(=O)OCCl)CC[C@H]2[C@@H]3CCC4=CC(=O)C=C[C@]4(C)[C@H]3[C@@H](O)C[C@@]21C
inactive: Potency [1] | Potency [2] | Potency [3] | Potency [4] | Potency [5]

O=C1CCCCCN1SSN1CCCCCC1=O
active: Potency [7] 27.3 µM | Potency [6] 43.6 µM
inactive: Potency [1] | Potency [2] | Potency [8] | Potency [4] | Potency [10] | Potency [5]

CCCCCCCCCOC(=O)c1ccc(O)cc1
active: Potency [1] 70 µM | Potency [6] 54.2 µM
inactive: Potency [2] | Potency [7] | Potency [8] | Potency [9]

Clc1ccc(C(Cn2ccnc2)OCc2ccc(Sc3ccccc3)cc2)c(Cl)c1 (centres undefined)
inactive: Potency [1] | Potency [2] | Potency [7] | Potency [8] | Potency [4] | Potency [5] | Potency [6]

CCc1oc2ccccc2c1C(=O)c1cc(Br)c(O)c(Br)c1
inactive: Potency [1] | Potency [2] | Potency [7] | Potency [8] | Potency [4] | Potency [5] | Potency [6]
